Test results: the supplement of paper PMC13380429

Tested on: Vero E6 infected with SARS-CoV-2
Experiment: inhibition of SARS-CoV-2 cytopathic effect; higher = more antiviral protection, active = above 15
Conditions: 48 h

Measured: inhibition of SARS-CoV-2 cytopathic effect

C[C@]12CCC(=O)C(O)=C1CC[C@@H]1[C@@H]2CC[C@]2(C)C(=O)CC[C@@H]12 [formestane]
inactive: 1 nM -6.07% | 8.33 nM -1.52% | 100 nM 4.22% | 833.33 nM 6.78% | 10000 nM -1.65%

COc1ccc(-c2nc(N3CCOCC3)c3sc(CN(C)c4ncc(C(=O)NO)cn4)cc3n2)cn1
inactive: 1 nM -0.39% | 8.33 nM -5.36% | 100 nM -18.1% | 833.33 nM -20.7% | 10000 nM -21.4%

N[C@@]1(C(=O)O)CC[C@H]2[C@H](C(=O)O)[C@H]21 [eglumetad]
inactive: 1 nM 0.4% | 8.33 nM -0.24% | 100 nM -0.34% | 833.33 nM -0.18% | 10000 nM 2.06%

C=CCn1c(=O)c2cnc(Nc3ccc(N4CCN(C)CC4)cc3)nc2n1-c1cccc(C(C)(C)O)n1
inactive: 1 nM -1.29% | 8.33 nM 2.7% | 100 nM 0.63% | 833.33 nM -3.99% | 10000 nM -6.53%

Cn1cc(-c2cnc3ccc4ccc(CS(=O)(=O)NCc5ccccn5)cc4c(=O)c3c2)cn1
inactive: 1 nM 1.02% | 8.33 nM 0.57% | 100 nM 1.94% | 833.33 nM 3.38% | 10000 nM 1.59%

CC1=C(/C=C/C(C)=C/C=C/C(C)=C/CO)C(C)(C)CCC1 [retinol]
inactive: 1 nM -0.49% | 8.33 nM 0.39% | 100 nM 0.03% | 833.33 nM 2.09% | 10000 nM 2.75%

CN(Cc1ccccc1)C(=O)[C@H](Cc1ccc2ccccc2c1)NC(=O)[C@@H]1CCCN1C(=O)Nc1ccccc1[N+](=O)[O-]
inactive: 1 nM -0.58% | 8.33 nM 2.06% | 100 nM 3.45% | 833.33 nM 5.13% | 10000 nM 1.31%

Oc1c(I)cc(I)c(O)c1I [riodoxol]
inactive: 1 nM 0% | 8.33 nM 0.37% | 100 nM -0.65% | 833.33 nM -2.42% | 10000 nM -0.9%

CCCCCCCCCCC[C@@H](C[C@@H]1OC(=O)[C@H]1CCCCCC)OC(=O)[C@H](CC(C)C)NC=O [orlistat]
inactive: 1 nM 1.59% | 8.33 nM 3.04% | 100 nM 0.9% | 833.33 nM 2.31% | 10000 nM 1.43%

CN(C)CC[C@H](CSc1ccccc1)Nc1ccc(S(=O)(=O)NC(=O)c2ccc(N3CCN(Cc4ccccc4-c4ccc(Cl)cc4)CC3)cc2)cc1[N+](=O)[O-]
inactive: 1 nM -0.41% | 8.33 nM -0.39% | 100 nM -6.74% | 833.33 nM -16.3% | 10000 nM -20.2%

N#C/C(=C\c1cccn1S(=O)(=O)c1cccc([N+](=O)[O-])c1)S(=O)(=O)c1ccc(F)cc1
inactive: 1 nM -0.59% | 8.33 nM -0.34% | 100 nM -0.6% | 833.33 nM -2% | 10000 nM -0.73%

CC(=O)c1ccc(S(=O)(=O)NC(=O)NC2CCCCC2)cc1 [acetohexamide]
inactive: 1 nM -0.51% | 8.33 nM -0.35% | 100 nM -0.58% | 833.33 nM 0.37% | 10000 nM -0.22%

CC[N+]1(C)CCCC(OC(=O)C(O)(c2ccccc2)c2ccccc2)C1 (stereo not given) [pipenzolate]
inactive: 1 nM -0.09% | 8.33 nM -0.02% | 100 nM -2.48% | 833.33 nM -0.83% | 10000 nM -1.6%

Cc1cc(Oc2ccc3nc(COc4ccc(CC5SC(=O)NC5=O)cc4)n(C)c3c2)cc(C)c1N (stereo not given) [efatutazone]
inactive: 1 nM -0.56% | 8.33 nM 2.28% | 100 nM 0.7% | 833.33 nM 0.08% | 10000 nM -0.83%

O=C(O)c1ccc(-c2c[nH]c3ncc(-c4ccccc4)cc23)cc1C1CCCC1
inactive: 1 nM 4.37% | 8.33 nM 5.26% | 100 nM 0.74% | 833.33 nM 1.88% | 10000 nM -0.09%

COC(=O)N[C@H](C(=O)N[C@@H](Cc1ccccc1)[C@@H](O)CN(Cc1ccc(-c2ccccn2)cc1)NC(=O)[C@@H](NC(=O)OC)C(C)(C)C)C(C)(C)C [atazanavir]
inactive: 1 nM -1.78% | 8.33 nM 2.1% | 100 nM 1.84% | 833.33 nM -0.5% | 10000 nM -0.09%

O=C(/C=C/C=C/c1ccc2c(c1)OCO2)N1CCCCC1 [piperine]
inactive: 1 nM -1.58% | 8.33 nM -1.88% | 100 nM -3.68% | 833.33 nM -2.45% | 10000 nM 5.15%
